14 compounds from PubChem BioAssay (NCI) can be followed below.

Test systems include SR leukemia; RPMI-8226 leukemia; OVCAR-5 ovarian; SK-OV-3 ovarian; IGROV1 ovarian; OVCAR-3 ovarian; HS 578T breast; NCI/ADR-RES ovarian; OVCAR-8 ovarian; OVCAR-4 ovarian.
Common to all, as to test: NCI-60 one-dose screen, 48 h (100 = growth as untreated, 0 = no growth, -100 = all killed)
Common to all, as to details: 10 µM unless noted

The structures appear in SMILES notation. The panel holds about 83,000 compounds, 20% with a hit somewhere; the sample as a whole holds those more often.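 Interpretation: 100, growth as untreated; towards 0, rising growth inhibition; 0, no net growth; 0 to -100, cell death. Compounds scoring below 10 were considered active.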 Unmarked numbers belong to inactive results. Active and inactive are the calls of the source.

Consider `CCN(CC)CC(O)CNc1ccc(NCC2CO2)c2c1C(=O)c1ccccc1C2=O` (configuration not stated), for which the growth with SR leukemia is -4.42% (active); in the assay on RPMI-8226 leukemia it was -40.8% (active); in the assay with OVCAR-5 ovarian, -4.14% (active); with SK-OV-3 ovarian it was 22.5%; in the assay on IGROV1 ovarian, -59.1% (active); in the assay on OVCAR-3 ovarian, -1.52% (active). Further, the growth in the assay with HS 578T breast was -40.4% (active); with NCI/ADR-RES ovarian, -1.62% (active).
As to `Cc1ccc(Nc2ccc(O)c3c2C(=O)c2c(O)ccc(Nc4ccc(C)cc4)c2C3=O)cc1`, the growth in the assay on SR leukemia is 108%; in the assay with RPMI-8226 leukemia, 96.6%; with OVCAR-8 ovarian, 91.4%; in the assay on OVCAR-4 ovarian, 111%; with OVCAR-3 ovarian, 113%; with HS 578T breast, 103%. The growth in the assay with NCI/ADR-RES ovarian was 107%.
As for `O=C1C=CC(=O)N1c1ccccc1`, the growth in the assay with SR leukemia was 45.2%; in the assay on OVCAR-8 ovarian, 99.5%; in the assay with OVCAR-5 ovarian it was 96.4%; in the assay with SK-OV-3 ovarian, 109%; with IGROV1 ovarian, 105%; in the assay with OVCAR-3 ovarian, 1.28% (active). For the same compound, the growth was 103% in the assay with HS 578T breast and 97.7% with NCI/ADR-RES ovarian.
As to `Cc1ccc(/C=C2\CNC/C(=C\c3ccc(C)cc3)C2=O)cc1`, the growth in the assay with SR leukemia is -2.99% (active); in the assay with RPMI-8226 leukemia it was -30.6% (active); in the assay on OVCAR-5 ovarian it was -28.4% (active); in the assay on OVCAR-4 ovarian, 9.79% (active); with SK-OV-3 ovarian, 30.5%; in the assay with IGROV1 ovarian it was -71.2% (active). Moreover, the figures for the growth with OVCAR-3 ovarian and with NCI/ADR-RES ovarian were -58.5% (active) and -51.3% (active), respectively.
Consider `CN(Cc1ccccc1)c1ccc(SC#N)cc1`, for which the growth with RPMI-8226 leukemia was 74.8%; in the assay on OVCAR-8 ovarian, 85%; in the assay on OVCAR-5 ovarian, 106%; with OVCAR-4 ovarian it was 68.9%; in the assay with SK-OV-3 ovarian, 112%; with IGROV1 ovarian it was 98.8%. The growth in the assay on OVCAR-3 ovarian was 71.4%; in the assay with HS 578T breast, 89.7%; with NCI/ADR-RES ovarian, 86.7%.
As to `Cn1ccc(=Nc2ccc(NC(=O)c3ccc(N=c4ccn(C)c5ccc([N+](=O)[O-])cc45)cc3)cc2)cc1`, the growth was 107% in the assay on SR leukemia; 69.3% in the assay with OVCAR-8 ovarian; 87.9% with OVCAR-5 ovarian; 59.4% with OVCAR-4 ovarian; 91.4% in the assay with SK-OV-3 ovarian; 64.8% with IGROV1 ovarian. Besides, the growth in the assay on OVCAR-3 ovarian is 79.5%; with HS 578T breast, 100%; in the assay with NCI/ADR-RES ovarian, 106%.
For the compound `NNc1ccc(Cl)cc1Cl`, the growth with SR leukemia was 57.3%; in the assay on OVCAR-8 ovarian, 52.7%; in the assay with OVCAR-4 ovarian it was 89.2%; in the assay on SK-OV-3 ovarian it was 69.7%; in the assay on OVCAR-3 ovarian, 87.4%; in the assay on HS 578T breast it was 84.1%. The growth with NCI/ADR-RES ovarian is 53.5%.
Regarding `CN1CCC(CN2c3ccccc3Sc3ccccc32)C1` (configuration not stated), the growth is 79.2% in the assay on SR leukemia; 78.7% in the assay on RPMI-8226 leukemia; 84.1% with OVCAR-5 ovarian; 94.4% in the assay on OVCAR-4 ovarian; 109% with SK-OV-3 ovarian; 88.8% in the assay on OVCAR-3 ovarian. Moreover, the growth was 86.1% with HS 578T breast and 85.8% in the assay with NCI/ADR-RES ovarian.
As for `N#C/C(=N\Nc1ccc(Cl)cc1)C(=O)C1CC1`, the growth is 44.4% with RPMI-8226 leukemia; 63.3% in the assay on OVCAR-8 ovarian; 91.9% with OVCAR-5 ovarian; 31.2% with OVCAR-4 ovarian; 65.6% in the assay with SK-OV-3 ovarian; 54.2% in the assay with IGROV1 ovarian. The figures for the growth in the assay on OVCAR-3 ovarian, with HS 578T breast and in the assay with NCI/ADR-RES ovarian were 39.8%, 23.7% and 79.8%, respectively.
Regarding `COC1=CC(=O)c2c(O)c3c(c(O)c2C1=O)CC(C)(O)OC3` (configuration not stated), the growth was 14.3% in the assay with SR leukemia; 34.7% in the assay on RPMI-8226 leukemia; 35.4% in the assay with OVCAR-5 ovarian; -12.8% (active) in the assay on OVCAR-4 ovarian; 86.9% in the assay on SK-OV-3 ovarian; -0.531% (active) in the assay on OVCAR-3 ovarian. Besides, the figures for the growth with HS 578T breast and in the assay with NCI/ADR-RES ovarian were 67.2% and -4.8% (active), respectively.
`O=[N+]([O-])c1ccc(C(Br)c2ccc([N+](=O)[O-])cc2)cc1`: the growth with RPMI-8226 leukemia was 66.1%; in the assay with OVCAR-8 ovarian, 63.2%; in the assay with OVCAR-5 ovarian it was 124%; in the assay on OVCAR-4 ovarian, 64.3%; with SK-OV-3 ovarian, 97.3%; with IGROV1 ovarian, -53.2% (active). In addition, the figures for the growth with OVCAR-3 ovarian, in the assay with HS 578T breast and in the assay on NCI/ADR-RES ovarian were 110%, 107% and 91.5%, respectively.
Consider `CCOC(=O)C1=C(C(=O)c2ccccc2)C(c2cccc([N+](=O)[O-])c2)C(C(=O)c2ccccc2)=C(C(=O)OCC)N1`, for which the growth in the assay with RPMI-8226 leukemia is 32.8%; in the assay with OVCAR-8 ovarian, 96.8%; in the assay with OVCAR-5 ovarian, 87.7%; in the assay with OVCAR-4 ovarian, 92.2%; with SK-OV-3 ovarian it was 96.8%; in the assay on IGROV1 ovarian it was 97.5%. Moreover, the growth in the assay on OVCAR-3 ovarian was 96.1%; in the assay with HS 578T breast, 90.1%; in the assay on NCI/ADR-RES ovarian it was 90.9%.
For the compound `Cc1nnc(N/N=C/c2ccc([N+](=O)[O-])o2)[nH]c1=O`, the growth with RPMI-8226 leukemia was 42.1%; in the assay on OVCAR-8 ovarian, 21.1%; with OVCAR-5 ovarian, -2.06% (active); in the assay on OVCAR-4 ovarian, 29.4%; with SK-OV-3 ovarian it was 10.4%; with IGROV1 ovarian it was 21%. The growth is -7.14% (active) in the assay on OVCAR-3 ovarian, 22% in the assay on HS 578T breast and 8.65% (active) in the assay on NCI/ADR-RES ovarian.
On to `Cc1cc(C(=O)c2ccc(Cl)cc2)ccc1O`, for which the growth was 73.3% with RPMI-8226 leukemia; 85.9% in the assay on OVCAR-8 ovarian; 99% with OVCAR-5 ovarian; 79.2% with OVCAR-4 ovarian; 110% in the assay with SK-OV-3 ovarian; 117% in the assay on IGROV1 ovarian. Also, the growth is 98.8% in the assay with OVCAR-3 ovarian, 116% in the assay on HS 578T breast and 92.2% in the assay with NCI/ADR-RES ovarian.
